Bioassay records deposited in PubChem by National Center for Advancing Translational Sciences (NCATS).
In the library only some 7% were active in any assay of this set; here they are far more common.
PLK1 PBD inh: inhibitors of human PLK1 polo-box domain binding | P53350 | AID 720504 | Plk1 PBD binding of FITC phosphopeptide, fluorescence polarization | Potency, µM, hits mostly inhibitors | actives 2.8% (n = 360,000); further: series mostly up to about 57 µM; nearly all actives have a fitted effect of over 65% in size
HP1b binding inh: inhibitors of HP1-beta chromodomain binding to methylated histone tails | AID 540317 | P83916 | actives 0.56% (n = 390,000) | Potency, µM (highest dose often 114 µM), actives largely listed as inhibitors | AlphaScreen HP1-beta / biotin-H3K9me3 peptide binding; further: nearly all actives have a fitted effect of over 70% in size
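AlphaScreen: HP1-beta (50 nM) preformed 30 min with biotin-H3(1-18)K9me3 peptide (50 nM) in PBS pH 7.4, 0.01% Tween-20. Compound added for 30 min at RT, then streptavidin donor/nickel chelate acceptor beads (10 ug/mL) for 30 min.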
JMJD2A Tudor inh: blocks the human JMJD2A Tudor domain. AlphaScreen JMJD2A-Tudor / H3K4me3 peptide binding. Potency, µM (top dose mostly 114 µM), actives largely listed as inhibitors. O75164. actives 4.4% (n = 390,000); further: nearly all actives have a fitted effect of over 50% in size
Target sequence (O75164 whole entry, looked up, the tested form may be a part): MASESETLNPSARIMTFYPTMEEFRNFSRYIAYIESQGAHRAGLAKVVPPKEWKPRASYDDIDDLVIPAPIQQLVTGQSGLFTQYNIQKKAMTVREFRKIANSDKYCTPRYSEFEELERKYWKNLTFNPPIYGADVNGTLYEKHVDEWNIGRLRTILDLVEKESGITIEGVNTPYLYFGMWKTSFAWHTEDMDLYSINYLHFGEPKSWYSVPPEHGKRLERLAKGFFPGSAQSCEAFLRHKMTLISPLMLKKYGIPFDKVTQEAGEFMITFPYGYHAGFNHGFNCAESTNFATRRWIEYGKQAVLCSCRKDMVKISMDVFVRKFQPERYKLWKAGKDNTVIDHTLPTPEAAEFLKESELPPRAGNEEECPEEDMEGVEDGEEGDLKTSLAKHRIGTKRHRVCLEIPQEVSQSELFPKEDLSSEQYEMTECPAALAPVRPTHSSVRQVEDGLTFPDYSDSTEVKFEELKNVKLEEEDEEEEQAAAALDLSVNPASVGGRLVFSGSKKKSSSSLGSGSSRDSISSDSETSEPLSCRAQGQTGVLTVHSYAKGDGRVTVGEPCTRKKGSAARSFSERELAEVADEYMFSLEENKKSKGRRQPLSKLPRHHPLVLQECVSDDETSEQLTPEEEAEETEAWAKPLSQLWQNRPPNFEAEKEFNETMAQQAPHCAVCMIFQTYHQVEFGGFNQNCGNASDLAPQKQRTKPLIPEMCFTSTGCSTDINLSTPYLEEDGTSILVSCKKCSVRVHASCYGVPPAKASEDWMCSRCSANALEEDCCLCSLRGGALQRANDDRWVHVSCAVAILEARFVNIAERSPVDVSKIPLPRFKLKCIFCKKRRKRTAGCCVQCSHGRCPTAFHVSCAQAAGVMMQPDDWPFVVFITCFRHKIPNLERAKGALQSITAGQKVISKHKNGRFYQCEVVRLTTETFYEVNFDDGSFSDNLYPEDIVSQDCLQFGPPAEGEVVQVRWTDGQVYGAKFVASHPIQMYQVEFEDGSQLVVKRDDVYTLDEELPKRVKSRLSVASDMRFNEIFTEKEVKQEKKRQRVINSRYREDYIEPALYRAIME
BAZ2B block: blocks human BAZ2B. Potency, µM (titrated, usually from 114 µM), usual class: inhibitors. actives 4.4% (n = 360,000). AlphaScreen BAZ2B-H3K14Ac peptide displacement. Q9UIF8; further: nearly all actives have a fitted effect of over 60% in size
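Inhibition is scored as reduced AlphaScreen emission. The BAZ2B/b-H3(5-23)K14Ac complex (50 nM each) in PBS pH 7.4, 0.01% Tween-20 meets compound (up to 110 uM) for 30 min at RT before bead addition.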
PI5P4Ka inh: PI5P4K alpha (human) kinase inhibition | max response, % | actives 1.2% (n = 330,000) | P48426 | PI5P4Kalpha enzyme, ADP-Glo luminescence, 60 min; stronger effect = lower value; active means max response of -50% or lower; inconclusive means between -30% and -50%; inactive means -30% or higher; further: value at the top dose of about 77 µM
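Reactions run in 0.038 M HEPES pH 7.4, 0.28 mM EGTA, 0.1% CHAPS and 5% DMSO, with PI5P4Kalpha, substrate, compound and 5 microM ATP final, one hour at room temperature. Readout is ADP-Glo luminescence.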
KAT2A inh: inhibitors of human GCN5L2 histone acetyltransferase. Q92830. GCN5L2 HAT assay, ThioGlo1 CoA-SH fluorescence. Potency, µM (titrated, usually from 58.9 µM), most hits filed as inhibitors. actives 0.21% (n = 390,000)
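ThioGlo1-coupled HAT assay: 20nM GCN5L2, 70uM acetyl-CoA, 75uM H3(1-25) peptide, pH 7.5. Fluorescence read at 340/540nm at start and after 20 min at room temperature.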
A number is an active result; – = inactive; ? = inconclusive; · = not tested or not shown; [ ] = another dose, or the depositor's remark. Unless noted, the call rests on the fitted dose curve; in most records, active means well fitted curve in the direction sought with a large enough effect; inconclusive means small, poorly fitted or top-dose-only effect, or another doubt; inactive means no such curve, though single readings can be large; an effect the other way counts as inactive or inconclusive.

SMILES | PLK1 PBD inh | HP1b binding inh | JMJD2A Tudor inh | BAZ2B block | PI5P4Ka inh | KAT2A inh
COc1ccc(-c2onc(C)c2C)cc1S(=O)(=O)NCCc1ccco1 | – | – | ? | 50µM | – | –
CNC(=O)/C(C#N)=C\c1ccc(CNS(=O)(=O)c2ccccc2)o1 | – | – | – | – | – | –
Clc1cccc(Cl)c1C1Nc2cccc3cccc(c23)N1 | – | ? | 45µM | 25µM | – | –
O=C(Nc1nnc(-c2ccc(F)cc2)o1)c1ccco1 | – | – | 79µM | 50µM | – | –
COc1cccc(CC(=O)N2CCN(c3ccccc3[N+](=O)[O-])CC2)c1 | – | – | – | · | – | –
Cc1cccc(NC(=O)CN2C(=O)N/C(=C/c3ccc(-c4cccc(C(=O)O)c4C)o3)C2=O)c1 | – | – | – | ? | – | –
O=C1C2C3C=CC(CC3)C2C(=O)N1c1nccs1 (stereo not drawn) | – | – | 50.1µM | 44.7µM | -62.4 | –
COc1ccc(NC(=S)NC(NC(C)=O)C(Cl)(Cl)Cl)c([N+](=O)[O-])c1 (stereo not drawn) | 24µM | ? | – | – | ? | –
CCOc1ccc(CCNC(=O)c2nc(-c3cccc(F)c3)n3c2CCCCC3)cc1OCC | · | ? | 50µM | 18µM | · | –
CCOc1ccc(/C=C2\SC(=S)N(CCC(=O)Nc3ccc(C(=O)O)cc3)C2=O)cc1 | ? | ? | 25µM | 22µM | – | –
Cc1c(N/N=C(\C#N)C(=O)c2ccc(Cl)cc2)c(=O)n(-c2ccccc2)n1C | – | – | 79µM | 25µM | – | –
Cc1cccc(C(=O)N2CCN(Cc3nc4sc5c(c4c(=O)[nH]3)CCCC5)CC2)c1 | – | – | – | – | – | –
CC(=O)NC(CCS(C)(=O)=O)C(=O)Nc1cc(C)on1 (stereo not drawn) | – | – | – | – | – | –
CCC(=O)c1c[nH]c(C(=O)NCc2ccccc2OC)c1 | – | – | – | 79µM | – | –
O=[N+]([O-])c1ccc(CNc2cccc(Cl)c2)s1 | – | – | ? | ? | – | –
COCCn1c(C)cc(O)c(C(c2cccc(F)c2)N2CCN(c3ccccc3)CC2)c1=O (stereo not drawn) | · | – | – | – | · | –
O=C(O)C1=CCCc2ccc(F)cc21 | – | – | – | · | – | ·
CCN1C(=O)/C(=C2\C=Cc3ccccc3N2CC)SC1=S | – | 3.16µM | 2.82µM | 8.91µM | · | –
O=C(O)CCN1/C(=C/C=Nc2ccccc2)Oc2ccccc21 | – | – | 56µM | · | – | –
Cc1onc(-c2c(Cl)cccc2Cl)c1C(=O)N=S(C)(=O)c1ccccc1 (stereo not drawn) | – | – | – | – | – | ?
COc1ccc(C(CC(=O)N2CCN(c3ccccc3)CC2)c2c(OC)cc(OC)c3c(-c4ccccc4)cc(=O)oc23)cc1 (stereo not drawn) | · | · | · | 39.8µM | · | –
C[C@H](CO)N1C[C@H](C)[C@@H](CN(C)C(=O)NC2CCCCC2)Oc2ncc(Br)cc2C1=O | – | · | · | · | – | ·
O=C(Nc1ccc(NC(=O)c2ccccc2Br)cc1)c1ccccc1 | – | – | – | – | – | –
O=C1NC(=S)S/C1=C\c1ccc(SCc2ccco2)o1 | 3µM | 11µM | 6.3µM | 18µM | -99 | 14µM
CCNC(=O)c1c(NC(=O)c2cc(-c3cc(C)cc(C)c3O)n[nH]2)sc2c1CCCC2 | – | – | – | · | – | ·
SMILES | PLK1 PBD inh | HP1b binding inh | JMJD2A Tudor inh | BAZ2B block | PI5P4Ka inh | KAT2A inh
N#CC1(Nc2ccc(Br)cc2)CCCC1 | – | – | – | · | – | ·
COc1ccc(Nc2nc(OC)nc(N3CCN(c4ccc(OC)cc4)CC3)n2)cc1 | – | – | – | – | · | –
COC(=O)c1c(NC(=S)Nc2cc(OC)c(Cl)cc2OC)sc2c1CCCCC2 | – | – | 50.1µM | – | – | –
Cc1ccccc1C(=O)NC(=O)Nc1ccc(-n2nc(C(F)(F)F)cc2C(F)(F)F)cc1 | · | – | – | – | · | –
CCOc1ccc(C(C)=O)cc1N1C(=O)C2C3C=CC(O3)C2C1=O (stereo not drawn) | 26.7µM | 28.2µM | 20µM | ? | · | –
CC(NS(=O)(=O)c1ccccc1)C(=O)Nc1nccs1 (stereo not drawn) | 21µM | – | – | – | – | –
O=C(Oc1cccc(OC(=O)c2ccco2)c1)c1ccco1 | – | – | – | – | – | –
CN(C)c1ccc2c3c(cccc13)C(=O)N(c1ccccc1)C2=O | · | · | · | – | · | –
CC(C)(C)CC(=O)NCC(c1ccc2c(c1)OCO2)N1CCN(c2ccccc2)CC1 (stereo not drawn) | · | – | – | – | · | –
Cc1ccc(NC(=O)CNC(=O)C23CC4CC(CC(C4)C2)C3)nc1 | – | · | · | · | – | ·
COc1cccc(NC(=O)Cn2nc(-c3ccncc3)ccc2=O)c1 | · | – | – | – | · | –
COc1ccc(N=c2scc(-c3ccc(OC)cc3)n2CCO)cc1 | – | ? | ? | 31.6µM | – | –
O=C(CN1CCCCC1)NN(Cc1ccccc1)c1ccccc1 | – | ? | –[11.4 µM] | 50µM | – | –
